Data reported in PubChem BioAssay (Tox21).
Values joined by “and” are separate entries in the source; they are usually repeats but may differ in a detail not shown here. Identical values can stand only once. Records with an inconclusive call do not appear. More than one record can exist for a structure, and the calls need not agree. Active and inactive are the calls of the source. Unless noted, the call rests on the fitted dose curve; in most records, active means well fitted curve in the direction sought with a large enough effect in the repeat runs; inconclusive means weak or mixed curves; inactive means no such curve, though single readings can be large; an effect the other way counts as inactive or inconclusive.

Tests used:
[1] = qHTS assay to identify small molecule agonists of the RXR signaling pathway - cell viability counter screen (AID 1159529); further: nearly all actives have a fitted effect of over 50% in size; further: potency means the concentration at half of the fitted maximal effect; on activity change, negative = cytotoxicity: series mostly up to about 77 µM
Summary of the method: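 Luminescence from CellTiter-Glo (30 min, RT) measured viability in the same wells as the beta-lactamase reporter readout. Cells: GeneBLAzer RXR-alpha HEK 293T, 2% charcoal-stripped FBS. Compound exposure 16 hr, 37 C.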

[2] = qHTS assay to identify small molecule antagonists of the retinoid acid receptor (RAR) signaling pathway - cell viability counter screen (AID 1159551); further: nearly all actives have a fitted effect of over 35% in size; further: potency means the concentration at half of the fitted maximal effect
Summary of the method: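 Seed C3RL4 cells; next day add compound, then retinol to 1 uM final; incubate 6 h at 37 C; add CellTiter-Glo; read luminescence after 30 min at RT.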

[3] = qHTS assay to identify small molecule antagonists of the retinoic acid receptor (RAR) signaling pathway (AID 1159552; further: nearly all actives have a fitted effect of over 50% in size; further: potency means the concentration at half of the fitted maximal effect)
Summary of the method: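 Luminescence from a RARE luciferase reporter in C3RL4 cells served as read-out. Cells received compounds together with 1 uM final retinol and incubated 6 hr at 37 C before detection reagent was added for 30 min at room temperature.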

[4] = qHTS assay to identify small molecule agonists of the retinoic acid receptor (RAR) signaling pathway (AID 1159553); further: potency means the concentration at half of the fitted maximal effect
Summary of the method: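 Activation of retinol signaling was monitored via a RARE luciferase reporter in C3RL4 cells. After 6 hr compound treatment at 37 C, detection reagent was added for 30 min at room temperature before luminescence reading.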

[5] = qHTS assay to identify small molecule antagonists of the estrogen related receptor (ERR) signaling pathway from Tox21 library - cell viability counter screen (AID 1224834); further: nearly all actives have a fitted effect of over 30% in size; further: potency means the concentration at half of the fitted maximal effect
Summary of the method: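 CellTiter-Fluor fluorescence measured; ERR cells; 17.5 h compound incubation at 37 C; 30 min reagent step.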

[6] = target: Luciferin 4-monooxygenase (Photinus pyralis) (UniProt P08659); experiment: qHTS assay to identify small molecule inhibitors of firefly luciferase (AID 1224835); further: nearly all actives have a fitted effect of over 25% in size; further: potency means the concentration at half of the fitted maximal effect; on activity change, negative = inhibition: series mostly up to about 120 µM
Summary of the method: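 Quantitative HTS format; KM concentrations of both substrates. Purified P. pyralis FLuc activity quantified from luminescence images.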

[7] = qHTS assay to identify small molecule agonists of the constitutive androstane receptor (CAR) signaling pathway - cell viability counter screen (AID 1224836); further: series mostly up to about 92 µM; nearly all actives have a fitted effect of over 45% in size
Summary of the method: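 Viability read-out: CellTiter-Fluor fluorescence after 23 h compound exposure at 37 C/5% CO2 in double-stable HepG2-CYP2B6-hCAR cells, with PK11195 present at 0.75 uM final; compounds tested in 15-point titration.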

[8] = target: Nuclear receptor subfamily 1 group I member 3 (Homo sapiens) (UniProt Q14994); experiment: qHTS assay to identify small molecule agonists of the constitutive androstane receptor (CAR) signaling pathway (AID 1224839); further: nearly all actives have a fitted effect of over 15% in size; further: potency means the concentration at half of the fitted maximal effect;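 on activation: HepG2 cells stably carrying human CAR and a CYP2B6 luciferase reporter; series mostly up to about 92 µM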
Summary of the method: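 Luminescence read-out (ONE-Glo, 30 min, room temperature) from double-stable HepG2-CYP2B6-hCAR cells exposed 24 h to 15-point compound series in presence of 0.75 uM PK11195 final.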

[9] = qHTS assay to identify small molecule antagonists of the estrogen related receptor signaling pathway with the pleiotropic PPARgamma coactivator (PGC) from Tox21 10K library - cell viability counter screen (AID 1224840; active means well fitted cell-killing curve with a large enough effect in the repeat runs, not every such curve was filed as active; further: nearly all actives have a fitted effect of over 40% in size; further: potency means the concentration at half of the fitted maximal effect)
Summary of the method: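 Here the PGC/ERR cells serve as a cytotoxicity control: they are exposed to compounds for 17.5 hours at 37 C, and live-cell signal is quantified using CellTiter-Fluor fluorescence.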

[10] = qHTS assay to identify small molecule antagonists of the estrogen related receptor signaling pathway with the pleiotropic PPARgamma coactivator (PGC) from Tox21 10K library (AID 1224841; call rule not given here; further: actives are mostly falling curves and most rising ones were filed inactive; nearly all actives have a fitted effect of over 50% in size; further: potency means the concentration at half of the fitted maximal effect; on activity, negative = inhibition: series mostly up to about 92 µM)
Summary of the method: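 Each well held 2,000 PGC/ERR cells, pre-incubated six hours (37 C, 5% CO2). Test substances in DMSO were added by pin tool and left for 18 h at 37 C before luciferase detection by One-Glo.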

[11] = qHTS assay to identify small molecule agonists of the estrogen related receptor signaling pathway with the pleiotropic PPARgamma coactivator (PGC) from Tox21 10K library (AID 1224842); further: nearly all actives have a fitted effect of over 15% in size
Summary of the method: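 PGC/ERR reporter cells (NTP line) were seeded 2,000 per well, rested 6 h at 37 C/5% CO2, then pin-dosed with compounds in DMSO for 18 h at 37 C; luciferase read by One-Glo luminescence after 30 min at room temperature.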

[12] = target: Thyrotropin receptor (Homo sapiens) (UniProt P16473); experiment: qHTS assay to identify small molecule agonists of the thyroid stimulating hormone receptor (TSHR) signaling pathway (AID 1224843; calls by dose curve; further: nearly all actives have a fitted effect of over 45% in size; further: potency means the concentration at half of the fitted maximal effect)
Summary of the method: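 Cell line HEK293 with TSHR; density 800/well. Exposure 30 min RT. Readout HTRF cAMP (cAMP-d2/anti-cAMP-cryptate), 1 h RT before reading.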

[13] = target: Nuclear receptor subfamily 1 group I member 3 (Homo sapiens) (UniProt Q14994); experiment: qHTS assay to identify small molecule antagonists of the constitutive androstane receptor (CAR) signaling pathway (AID 1224838);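 further: HepG2 cells stably expressing hCAR with CYP2B6 luciferase reporter stimulated by CITCO; nearly all actives have a fitted effect of over 40% in size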; further: potency means the concentration at half of the fitted maximal effect
Summary of the method: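 Reporter luminescence was quantified after 24 h exposure of hCAR/CYP2B6-2.2kb double-stable HepG2 cells to compounds at 15 concentrations in the presence of 50 nM CITCO final.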

[14] = qHTS assay to identify small molecule antagonists of the constitutive androstane receptor (CAR) signaling pathway - cell viability counter screen (AID 1224837); further: series mostly up to about 92 µM; nearly all actives have a fitted effect of over 45% in size
Summary of the method: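 Using CellTiter-Fluor, viability is scored in HepG2 cells stably carrying hCAR and a 2.2kb CYP2B6 reporter after 23 hr compound exposure across 15 concentrations, with CITCO present at 50 nM.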
On the % scale 0 is the no-effect control and ±100 the full control effect.

Sequence of Luciferin 4-monooxygenase (Photinus pyralis) (P08659 whole entry, looked up): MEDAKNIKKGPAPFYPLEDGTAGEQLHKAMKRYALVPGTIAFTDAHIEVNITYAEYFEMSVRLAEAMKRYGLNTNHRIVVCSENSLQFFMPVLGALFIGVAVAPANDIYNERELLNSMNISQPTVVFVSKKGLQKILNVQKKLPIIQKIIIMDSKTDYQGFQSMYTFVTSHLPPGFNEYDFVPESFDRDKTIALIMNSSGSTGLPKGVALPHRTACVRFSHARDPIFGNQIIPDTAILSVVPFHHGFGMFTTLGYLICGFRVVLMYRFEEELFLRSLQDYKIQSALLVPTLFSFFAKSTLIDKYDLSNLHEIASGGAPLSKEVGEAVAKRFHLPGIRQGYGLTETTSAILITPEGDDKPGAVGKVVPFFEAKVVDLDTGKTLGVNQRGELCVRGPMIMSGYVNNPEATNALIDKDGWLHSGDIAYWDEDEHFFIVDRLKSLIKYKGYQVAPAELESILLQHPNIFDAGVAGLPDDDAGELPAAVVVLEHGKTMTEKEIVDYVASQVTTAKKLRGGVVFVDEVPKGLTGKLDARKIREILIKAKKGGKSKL
Sequence of Thyrotropin receptor (Homo sapiens) (P16473 whole entry, looked up): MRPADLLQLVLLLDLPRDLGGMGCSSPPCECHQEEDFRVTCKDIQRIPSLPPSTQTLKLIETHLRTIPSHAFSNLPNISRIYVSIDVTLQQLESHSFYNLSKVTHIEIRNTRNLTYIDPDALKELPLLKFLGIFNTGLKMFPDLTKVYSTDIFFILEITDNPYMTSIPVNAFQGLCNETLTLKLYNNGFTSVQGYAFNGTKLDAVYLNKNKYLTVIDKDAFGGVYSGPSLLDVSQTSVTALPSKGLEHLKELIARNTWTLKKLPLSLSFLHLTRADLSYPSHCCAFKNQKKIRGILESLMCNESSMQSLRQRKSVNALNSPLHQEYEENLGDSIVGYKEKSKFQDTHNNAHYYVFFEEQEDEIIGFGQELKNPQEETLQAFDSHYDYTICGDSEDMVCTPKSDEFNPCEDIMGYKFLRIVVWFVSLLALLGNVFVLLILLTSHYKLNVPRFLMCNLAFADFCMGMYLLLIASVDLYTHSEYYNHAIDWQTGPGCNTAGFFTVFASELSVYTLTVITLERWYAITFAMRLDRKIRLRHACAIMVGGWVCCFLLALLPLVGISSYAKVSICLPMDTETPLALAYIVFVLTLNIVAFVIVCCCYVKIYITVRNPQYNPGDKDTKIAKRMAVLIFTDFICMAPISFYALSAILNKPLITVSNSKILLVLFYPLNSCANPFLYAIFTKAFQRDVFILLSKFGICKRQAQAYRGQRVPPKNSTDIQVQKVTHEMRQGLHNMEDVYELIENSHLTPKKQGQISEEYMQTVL
Sequence of Nuclear receptor subfamily 1 group I member 3 (Homo sapiens) (Q14994 whole entry, looked up): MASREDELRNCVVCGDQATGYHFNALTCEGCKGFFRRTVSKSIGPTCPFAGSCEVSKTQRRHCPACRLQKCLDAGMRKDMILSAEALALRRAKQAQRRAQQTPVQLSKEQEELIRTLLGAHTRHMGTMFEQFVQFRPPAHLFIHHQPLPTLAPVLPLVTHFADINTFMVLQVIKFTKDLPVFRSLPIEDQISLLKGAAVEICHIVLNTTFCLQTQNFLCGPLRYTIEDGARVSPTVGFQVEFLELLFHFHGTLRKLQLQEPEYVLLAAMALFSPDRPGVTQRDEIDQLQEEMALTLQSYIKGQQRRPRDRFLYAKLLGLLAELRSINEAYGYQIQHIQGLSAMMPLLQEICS

CC(C)[N+](C)(CCC(C(N)=O)(c1ccccc1)c1ccccc1)C(C)C
inactive: Potency [1] | Potency [2] | Potency [3] | Potency [4] | Potency [5] | Potency [6] | Potency [7] | Potency [8] | Potency [9] | Potency [10] | Potency [11] | Potency [12]

CCc1cc(OC)c(C[C@H](C)N)cc1OC
inactive: Potency [1] | Potency [2] | Potency [3] | Potency [4] | Potency [5] | Potency [6] | Potency [7] | Potency [13] | Potency [8] | Potency [9] | Potency [12]

OP(O)c1ccccc1
inactive: Potency [1] | Potency [2] | Potency [3] | Potency [4] | Potency [5] | Potency [6] | Potency [7] | Potency [8] | Potency [9] | Potency [10] | Potency [11] | Potency [12]

CC(Cl)(Cl)Cl
inactive: Potency [1] | Potency [2] | Potency [3] | Potency [4] | Potency [5] | Potency [6] | Potency [7] | Potency [8] | Potency [9] | Potency [10] | Potency [11] | Potency [12]

CCCCCCCC(=O)Cl
inactive: Potency [1] | Potency [2] | Potency [3] | Potency [4] | Potency [5] | Potency [6] | Potency [7] | Potency [8] | Potency [9] | Potency [12]

CCCC(C)C1(CC)C(=O)N=C(S)NC1=O (stereo not drawn)
inactive: Potency [1] | Potency [2] | Potency [3] | Potency [4] | Potency [5] | Potency [7] | Potency [14] | Potency [13] | Potency [8] | Potency [9]

O=C(O)C(Cl)Br (stereo not drawn)
inactive: Potency [1] | Potency [2] | Potency [3] | Potency [4] | Potency [5] | Potency [6] | Potency [7] | Potency [13] | Potency [8] | Potency [9] | Potency [12]

CCOP(=S)(OCC)Oc1ccc(Cl)cc1Cl
active: Potency [8] 27.3 µM
inactive: Potency [1] | Potency [2] | Potency [3] | Potency [4] | Potency [5] | Potency [6] | Potency [7] | Potency [13] | Potency [9] | Potency [12]

Clc1nc(Cl)nc(Nc2ccccc2Cl)n1
inactive: Potency [1] | Potency [2] | Potency [3] | Potency [4] | Potency [5] | Potency [7] | Potency [14] | Potency [13] | Potency [8] | Potency [9] | Potency [10] | Potency [11] | Potency [12]

CC(C)(C)C(=O)Cl
inactive: Potency [1] | Potency [2] | Potency [3] | Potency [4] | Potency [5] | Potency [6] | Potency [7] | Potency [13] | Potency [8] | Potency [9] | Potency [12]

O=[N+]([O-])c1cccc(CCl)c1
inactive: Potency [1] | Potency [2] | Potency [3] | Potency [4] | Potency [5] | Potency [7] | Potency [14] | Potency [13] | Potency [9] | Potency [12]

CC(C)c1ccc(O)cc1
inactive: Potency [1] | Potency [2] | Potency [3] | Potency [4] | Potency [5] | Potency [6] | Potency [7] | Potency [8] | Potency [10] | Potency [11] | Potency [12]

CCOC(=O)Nc1cccc(OC(=O)Nc2ccccc2)c1
inactive: Potency [1] | Potency [2] | Potency [3] | Potency [5] | Potency [7] | Potency [13] | Potency [9] | Potency [12]
active: Potency [4] 27.3 µM | Potency [6] 31.7 µM | Potency [8] 30.6 µM

O=C1C2CC=CCC2C(=O)N1SC(Cl)(Cl)Cl (stereo not drawn)
inactive and 21.3 µM (active): Potency [12]
inactive and 24.1 µM (active): Potency [1]
inactive: Potency [4] | Potency [8] | Potency [11]
inactive and 30.1 µM (active): Potency [9]
inactive and 26.9 µM (active): Potency [2]
active: Potency [6] 25.1 µM and 31.2 µM | Potency [10] 7.66 µM and 47.8 µM
inactive and 13.5 µM (active): Potency [13]
inactive and 5.36 µM (active): Potency [3]
inactive and 53.6 µM (active): Potency [5]

CC(=NC#N)N(C)Cc1ccc(Cl)nc1
inactive: Potency [1] | Potency [2] | Potency [3] | Potency [4] | Potency [5] | Potency [6] | Potency [7] | Potency [9] | Potency [12]

NC(=O)CS(=O)C(c1ccccc1)c1ccccc1 (stereo not drawn)
inactive: Potency [1] | Potency [2] | Potency [3] | Potency [4] | Potency [5] | Potency [6] | Potency [7] | Potency [13] | Potency [8] | Potency [9] | Potency [10] | Potency [11] | Potency [12]

C[C@H](N)C(=O)c1ccccc1
inactive: Potency [1] | Potency [2] | Potency [3] | Potency [4] | Potency [5] | Potency [6] | Potency [7] | Potency [13] | Potency [8] | Potency [12]

CCC1(c2ccccc2)C(=O)N(COC)C(=O)N(COC)C1=O
inactive: Potency [1] | Potency [2] | Potency [3] | Potency [4] | Potency [5] | Potency [6] | Potency [7] | Potency [13] | Potency [9] | Potency [10] | Potency [11] | Potency [12]

CCc1ccc(C2CCNCC2)cc1
inactive: Potency [1] | Potency [2] | Potency [3] | Potency [4] | Potency [5] | Potency [6] | Potency [7] | Potency [9]

COc1cccc([C@@]2(O)CCCC[C@@H]2CN(C)C)c1
inactive: Potency [1] | Potency [2] | Potency [3] | Potency [4] | Potency [5] | Potency [6] | Potency [7] | Potency [9] | Potency [10] | Potency [11] | Potency [12]

Cc1ccc2c(c1)C1CN(C)CCC1N2 (stereo not drawn)
inactive: activity change, negative = cytotoxicity [1] -17.4% [at 15.8 µM] | activity change, negative = cytotoxicity [2] 2.36% [at 19 µM] | activity, negative = inhibition [3] -12.3% [at 19 µM] | Potency [4] | viability change, negative = cytotoxic [5] 8.02% [at 19 µM] | activity change, negative = inhibition [6] -0.519% [at 23.6 µM] | viability change, negative = cytotoxic [7] 3.2% [at 19 µM] | activation [8] 2.22% [at 19 µM] | viability change, negative = cytotoxic [9] 2.92% [at 19 µM] | activity, negative = inhibition [10] -1.31% [at 19 µM] | activation [11] -0.364% [at 19 µM] | activation [12] 15.7% [at 19 µM]

CCCOc1nn(C(=O)NS(=O)(=O)c2ccccc2C(=O)OC)c(=O)n1C
inactive: Potency [1] | Potency [2] | Potency [3] | Potency [4] | Potency [5] | Potency [6] | Potency [7] | Potency [13] | Potency [8] | Potency [9] | Potency [12]
